Assay results reported in PubChem BioAssay.

Tested on: Sam68 (KHDRBS1)
Test: Sam68 small-molecule binders, primary screen, biochemical, small-molecule microarray, 635 nm fluorescence (AID 1125);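 note: score merges 667 nm channel intensity with signal to noise over triplicate slides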
Settings: small-molecule microarray binding, higher = more signal

SMILES | composite z-score
CCCCCN1CC=CC23O[C@@H]4/C=C\CCCOC(=O)C4[C@H]2C(=O)N(CCO)[C@@H]3C1=O (stereo not given in full) | 0.428
CN1C2C=C(c3ccc(CO)cc3)C(C3C(=O)N(C(N)=O)C(=O)C32)C1C1CC1 (stereo not given) | 0.267
Cc1ccc(S(=O)(=O)N2[C@@H](c3ccccc3)C(C(=O)O)=C[C@H]2C(C)(C)C)cc1 | 1.3
C=C(C(=O)CC[C@@H](OC(=O)c1ccccc1-c1ccccc1C(=O)O)c1ccc(CO)o1)C(C)C | 0.754
COC(=O)[C@@]1(Cc2ccc(F)cc2)[C@@H]2C(=CC(=O)[C@H]2CC(=O)C(=O)N2CCCC2)CN1C(=O)c1ccccc1 | 1.22
COC(=O)C(CC#Cc1ccc2c(c1)[C@]1(C(=O)N2)[C@H](C(=O)N2CCCCCCC2)[C@H]2C(=O)O[C@H](c3ccccc3)[C@H](c3ccccc3)N2[C@@H]1c1ccc(OCCO)cc1)C(=O)OC | 1.33
C=CC[C@H](OC(=O)Nc1ccc(SC)cc1)c1ccc(O)c(F)c1 | -1.28
Cc1cccc([C@H]2C[C@H]3C(Br)=C[C@@]2(CO)C(=O)[C@]32CO2)c1 | 0.671
C=C(CCCC)C(=O)CC[C@H](OC(=O)c1ccccc1-c1ccccc1C(=O)O)c1cccc(OCCO)c1 | 0.225

Tested on: Chordin-like protein 2 (CHRDL2)
Test: CHRDL2 small-molecule binders, primary screen, biochemical, small-molecule microarray, 635 nm fluorescence (AID 1126);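 note: printed compound slides probed with Chrdl2 protein at 4 µg/mL for 1 h at 4 C; score merges 667 nm emission intensity with signal to noise over three replicate slides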
Settings: small-molecule microarray binding, fluorescence 635 nm; higher = more signal

SMILES | composite z-score
CCOC(=O)C1=CC[C@@H](c2ccccc2)N(S(=O)(=O)c2ccc(C)cc2)[C@@H]1C#N | -0.315
C=CCN1C(=O)[C@]2(O[C@H](CCO)[C@@H]([Si](C)(C)c3ccc(OC)cc3)[C@@H]2C)c2cc(N3C(=O)c4ccccc4Oc4ccccc43)ccc21 | -0.175
C=CCOC(=O)[C@H]1[C@@H]2C(=O)O[C@@H](c3ccccc3)[C@@H](c3ccccc3)N2[C@@H](c2ccc(OCCOC(=O)[C@H]3C[C@H]4C(=O)NCC(=O)N4[C@H]3c3ccc(O)cc3)cc2)[C@]12C(=O)Nc1ccccc12 | 0.815
C=CCOC(=O)[C@H]1[C@@H]2C(=O)O[C@@H](c3ccccc3)[C@@H](c3ccccc3)N2[C@@H](c2ccc(OCCOC(=O)[C@@H]3C[C@@H]4C(=O)N[C@@H](Cc5ccccc5)C(=O)N4[C@@H]3c3ccc(O)cc3)cc2)[C@]12C(=O)Nc1ccc(I)cc12 | 0.915
CC(C)[Si](C#Cc1ccccc1)(O[C@H](c1ccccc1)c1cn(Cc2ccccc2)nn1)C(C)C | 0.664
O=C(NCCN1CCOCC1)[C@@H]1c2ccccc2C(=O)N(CC23CC4CC(CC(C4)C2)C3)[C@H]1c1ccc(CO)cc1 | 0.0884
O=C1O[C@@H](c2ccccc2)[C@@H](c2ccccc2)N2[C@@H](c3ccccc3OCCO)[C@]3(C(=O)Nc4ccc(C#CC5(O)CCCCCC5)cc43)[C@@H](C(=O)N3CCCCCCC3)[C@H]12 | 1.69
CCOC(=O)C[C@H]1[C@H](OC(=O)c2ccc(-c3ccccc3)cc2)[C@@H](NC(=O)C2CCCCC2)c2cc(OCCCO)ccc2N1C(=O)Cc1ccc(OC)cc1 | 0.0463
C=CCC(OC(C)=O)[C@@H]1[C@@H](N(Cc2cccc3ccccc23)C(=O)c2ccc(C)cc2)c2cc(OCCCO)ccc2N1C(=O)Cc1ccc2ccccc2c1 (stereo not given in full) | 0.0854
COC(=O)C1(CC(C)C)C=C2C(=C(C)C(=O)C2C)CN1 (stereo not given) | 0.0633
COC(=O)[C@@]1(Cc2ccc(F)cc2)[C@H]2c3cc(C(=O)N4CCCC4)n(C[C@H](O)CO)c3C[C@H]2CN1C(=O)c1ccccc1 | 0.0578
COC(=O)C(CC#Cc1ccc2c(c1)[C@]1(C(=O)N2)[C@H](C(=O)NC[C@H](O)c2ccccc2)[C@H]2C(=O)O[C@H](c3ccccc3)[C@H](c3ccccc3)N2[C@@H]1c1ccc(O)cc1)C(=O)OC | -0.275
CC(C)c1ccc(NN2C(C(O)C3CCCCC3)C=CC3C(=O)N(c4ccccc4)C(=O)C32)cc1 (stereo not given) | -0.261
CN(C)C(=O)[C@]1(CCS(=O)(=O)c2ccccc2)N=C(c2ccc(OCCCO)cc2)O[C@@H]1c1ccccc1CN=[N+]=[N-] | -0.109
COc1ccc(C(=O)Nc2cccc(CN3C(=O)[C@]4(O[C@H](CC(=O)N(CCO)Cc5ccccc5)[C@@H]([Si](C)(C)c5ccc(OC)cc5)[C@@H]4C)c4ccccc43)c2)cc1 | 0.972
C=CCNC(=O)[C@@H]1[C@H]2C(=O)O[C@H](c3ccccc3)[C@H](c3ccccc3)N2[C@H](c2ccc(O)cc2)[C@@]12C(=O)N(C(=O)OCCOC)c1ccc(C#CCC(C(=O)OC)C(=O)OC)cc12 | 0.413
C=CCNC(=O)[C@H]1[C@@H]2C(=O)O[C@@H](c3ccccc3)[C@@H](c3ccccc3)N2[C@@H](c2ccc(OCCO)cc2)[C@]12C(=O)N(C(=O)OCCOC)c1ccc(C#CCNC(N)=O)cc12 | 0.742
COC(=O)[C@@]1(Cc2ccc(OC)cc2)[C@@H]2[C@@H](CC(=O)[C@H]2CC(=O)C(=O)N(C)C)CN1C(=O)c1ccccc1 | -0.875

SMILES | composite z-score
CC(C)N1C(=O)[C@@]2(Cc3ccccc31)c1ccccc1C(=O)N(Cc1ccccc1C(F)(F)F)[C@H]2c1ccc(CO)cc1 | 1.14
COc1ccc(C#Cc2ccc3c(c2)[C@]2(C(=O)N3)[C@H](c3ccccc3OCCO)N3[C@H](c4ccccc4)[C@H](c4ccccc4)OC(=O)[C@H]3[C@@H]2C(=O)NC[C@H](O)c2ccccc2)cc1 | -0.0767
O=C1O[C@H](c2ccccc2)[C@H](c2ccccc2)N2[C@H]1[C@@H](C(=O)O)[C@]1(C(=O)Nc3ccccc31)[C@H]2c1ccc(OCCO)cc1 | -0.192
Cc1ccc(S[C@]2(C(=O)NCCN3CCOCC3)CC(=O)N(C(C)C)[C@@H]2c2ccc(CO)cc2I)cc1 | -0.975
COc1ccc([Si](C)(C)[C@H]2[C@H](CC(=O)N(CCO)Cc3ccccc3)O[C@@]3(C(=O)N(c4ccccc4)c4ccccc43)[C@@H]2C)cc1 | 1.19
CN1C(=O)C2C=CC(C(O)c3ccc(I)cc3)N(N(c3ccccc3)c3ccccc3)C2C1=O (stereo not given) | 0.0635
C=CCC(OC(C)=O)[C@@H]1[C@@H](N(Cc2ccc(-c3ccccc3)cc2)C(=O)Cc2ccc(OC)cc2)c2cc(OCCCO)ccc2N1C(=O)Cc1ccc(OC)cc1 (stereo not given in full) | 0.235
Cc1ccc(S[C@]2(C(=O)NC(C)C)CC(=O)N(Cc3ccccc3)[C@@H]2c2ccc(CO)cc2)cc1 | -1.31
C=CCNC(=O)[C@H]1[C@@H]2C(=O)O[C@@H](c3ccccc3)[C@@H](c3ccccc3)N2[C@@H](c2ccc(OCCO)cc2)[C@]12C(=O)N(C(=O)OCCOC)c1ccc(C#CCC(C(=O)OC)C(=O)OC)cc12 | 0.6
CCCCCN1CC=CC23O[C@@H]4/C=C\CCCOC(=O)C4[C@H]2C(=O)N(CCO)[C@@H]3C1=O (stereo not given in full) | 0.323
CN1C2C=C(c3ccc(CO)cc3)C(C3C(=O)N(C(N)=O)C(=O)C32)C1C1CC1 (stereo not given) | -0.0733
Cc1ccc(S(=O)(=O)N2[C@@H](c3ccccc3)C(C(=O)O)=C[C@H]2C(C)(C)C)cc1 | -0.301
C=C(C(=O)CC[C@@H](OC(=O)c1ccccc1-c1ccccc1C(=O)O)c1ccc(CO)o1)C(C)C | 0.386
COC(=O)[C@@]1(Cc2ccc(F)cc2)[C@@H]2C(=CC(=O)[C@H]2CC(=O)C(=O)N2CCCC2)CN1C(=O)c1ccccc1 | 0.484
COC(=O)C(CC#Cc1ccc2c(c1)[C@]1(C(=O)N2)[C@H](C(=O)N2CCCCCCC2)[C@H]2C(=O)O[C@H](c3ccccc3)[C@H](c3ccccc3)N2[C@@H]1c1ccc(OCCO)cc1)C(=O)OC | 1.57
C=CC[C@H](OC(=O)Nc1ccc(SC)cc1)c1ccc(O)c(F)c1 | -0.174
Cc1cccc([C@H]2C[C@H]3C(Br)=C[C@@]2(CO)C(=O)[C@]32CO2)c1 | -0.15
C=C(CCCC)C(=O)CC[C@H](OC(=O)c1ccccc1-c1ccccc1C(=O)O)c1cccc(OCCO)c1 | -0.189
